Shown is part of a subset that was picked to be rich in hits.
GIRK2 act: opens human GIRK2 potassium channels; calls only for hits at 25 µM; HEK293-GIRK2 thallium flux, Thallos fluorescence, MPD; P48051; hit rate 0.05% among 63,000; call rule not given here
Target sequence (P48051 whole entry, looked up): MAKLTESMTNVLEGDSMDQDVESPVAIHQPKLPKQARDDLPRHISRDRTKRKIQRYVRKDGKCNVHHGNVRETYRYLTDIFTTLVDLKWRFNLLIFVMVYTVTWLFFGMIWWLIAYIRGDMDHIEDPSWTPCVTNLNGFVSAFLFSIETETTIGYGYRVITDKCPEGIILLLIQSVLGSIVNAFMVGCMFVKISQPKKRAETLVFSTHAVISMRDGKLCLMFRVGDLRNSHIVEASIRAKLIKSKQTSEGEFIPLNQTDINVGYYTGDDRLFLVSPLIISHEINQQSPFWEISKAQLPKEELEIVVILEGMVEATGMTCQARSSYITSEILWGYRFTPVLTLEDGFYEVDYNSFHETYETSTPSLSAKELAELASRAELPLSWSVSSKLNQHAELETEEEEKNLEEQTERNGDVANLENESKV
Of the large screens only hits and unclear results are named; the others gave an inactive call.

Cc1ccccc1NC(=O)Cn1cc(-c2nc(-c3cnccn3)no2)ccc1=O	none
COc1cccc(CSc2nc(C)c(CC(=O)Nc3nnc(C)s3)c(=O)[nH]2)c1	none
Fc1ccc(-c2n[nH]c(=S)s2)cc1	GIRK2 act active
Cc1ccc(NC(=O)Nc2cnc(N3CCN(C)CC3)nc2)c(Cl)c1	none
COC(=O)c1c(S(=O)(=O)N2CCN(c3cccc(Cl)c3)CC2)n[nH]c1C	GIRK2 act active
CCn1c(=O)c2c(nc3n(-c4ccc(OC)cc4OC)c(-c4ccccc4)cn23)n(C)c1=O	none
COc1coc(C(=O)Nc2ccc(C)c(Cl)c2)cc1=O	none
COCCCNC(=O)CSc1nc(-c2ccc(OC)c(OC)c2)[nH]c1-c1ccc(F)cc1	none
CC(C)c1ccc(N2C(=O)C3N=NN(Cc4nc(-c5ccccc5)no4)C3C2=O)cc1 (centres undefined)	none
CC(C)(C)OC(=O)COc1ccc2c(=O)c(-c3ccccc3)c(C(F)(F)F)oc2c1	none
COc1nn(C)cc1C(=O)N1CCC(c2ccccc2)C1 (centres undefined)	none
COc1ccc(Cl)cc1NC(=O)Cn1nc2c(N3CCN(c4ccccc4)CC3)nccn2c1=O	none
N#Cc1ccc(NC(=O)Cn2nc3c4cc(-c5ccc(Cl)cc5)nn4ccn3c2=O)cc1	none
Cc1ccc(NC(=O)C(=O)NCC(O)(c2ccccc2)C2CC2)cc1N1CCCC1=O (centres undefined)	none
Cc1cn2c3c(=O)n(CC(=O)c4ccccc4)c(=O)n(C)c3nc2n1-c1ccccc1F	none
CC1C(=O)N2CCCc3cc(NC(=O)C(=O)NCC(O)(c4ccccc4)C4CC4)cc1c32 (centres undefined)	GIRK2 act active
CCOc1ccc(-c2cc3c(=O)n(Cc4nc(-c5ccc(F)c(Cl)c5)no4)ncn3n2)cc1	none
COCCCNC(=O)CSc1nc(-c2ccc(F)cc2)[nH]c1-c1ccc(F)cc1	GIRK2 act active
O=C(Oc1ccc2cc(-c3nc4ccccc4o3)c(=O)oc2c1)c1cccs1	none
CCOc1ccc(CC(=O)NCCc2cc(C)no2)cc1	none
O=C(NCC(F)(F)F)C(=O)NCC(O)(c1ccccc1)C1CC1 (centres undefined)	none
N#Cc1ccc(Cl)cc1NC(=O)C(=O)NCC(c1cccs1)N1CCOCC1 (centres undefined)	none
CSc1ccccc1NC(=O)C(=O)NCC1(CO)CC1	none
CCCn1c(=O)c2c(nc3n(-c4cc(OC)ccc4OC)c(-c4ccccc4)cn23)n(C)c1=O	none
CCC(C(=O)NCc1ncc(-c2ccc(OC)cc2)[nH]1)c1ccccc1 (centres undefined)	none
CCOC(=O)c1c(S(=O)(=O)N2CCN(c3ccc(Cl)cc3)CC2)n[nH]c1C	none
Nc1nc(-c2ccc(F)cc2)c(-c2ccc3ncccc3n2)s1	none
CCOC(=O)c1ccccc1NC(=O)CSc1nnc(C)c2cnn(-c3ccc(F)cc3)c12	none
COc1coc(C(=O)Nc2ccc(Oc3ccccc3)cc2)cc1=O	GIRK2 act active
Cc1cc(C(F)(F)F)nc(CCNC(=O)/C=C/c2ccco2)n1	none
O=C(NCC(=O)N1CCN(CCn2cccn2)CC1)c1ccccc1	none
COCCCNC(=O)CSc1nc(-c2ccccc2)[nH]c1-c1ccc(OC)cc1	none
COC(=O)c1cn(Cc2cccc(C#N)c2)nc1S(=O)(=O)N1CCc2ccccc2C1	none
COc1cc(/C=C/C(=O)Nc2nnc(-c3csc(C)n3)o2)cc(OC)c1OC	none
CCCCS(=O)(=O)N1CCN(CC(O)C2CC2)CC1 (centres undefined)	none
O=C(NC1CCSC1=O)c1nnn(-c2ccc(OC(F)(F)F)cc2)n1 (centres undefined)	none
O=C(NCc1ccc(F)c(Cl)c1)c1nnn(-c2ccccc2)c1-c1ccccn1	none
Cc1nc(-c2ccc(N3CCN(C(=O)c4ccc(=O)n(C)n4)CC3)nc2)no1	none
O=C(Nc1ccccc1C(F)(F)F)N(Cc1ccoc1)Cc1cccs1	none
Cc1cc(C)n(-c2ncc(NC(=O)Nc3ccc(Cl)c(C(F)(F)F)c3)cn2)n1	none
Cc1nnc(C2CCCN(C(=O)c3ccc(S(=O)(=O)N(C)C)cc3)C2)s1 (centres undefined)	none
Cc1nc(-c2ccc(F)cc2)sc1-c1cc(C(=O)N(C)Cc2ccccc2)n[nH]1	none
CCOC(=O)c1ccc(NC(=O)COc2cc(C)nc(N3CCCCCC3)n2)cc1	none
O=C(C1CC(=O)N(c2cccc(Br)c2)C1)N1CCC(Cn2ccnc2)CC1 (centres undefined)	none
N#Cc1ccc(Cl)cc1NC(=O)c1cnn2c1OCCC2	none
O=C(NCC(c1cccs1)N1CCOCC1)C(=O)Nc1ccc2c(c1)OCCO2 (centres undefined)	none
O=C(Nc1nnc(C(F)(F)F)s1)c1cccc(S(=O)(=O)N2CCOCC2)c1	none
CCNC(=O)Nc1nc(-c2ccc(Cl)cc2)cs1	none
NC(=O)COc1ccc2c(=O)c(-c3ccc(Cl)cc3)c(C(F)(F)F)oc2c1	GIRK2 act active
CSc1cccc(NC(=O)C(=O)NCC2(c3ccccc3)CCOCC2)c1	none
COc1cccc2sc(N3CC(OC(=O)c4ccc(S(=O)(=O)N5CCCC5)cc4)C3)nc12	none
O=C(Cn1cc(-c2nc(-c3cccs3)no2)ccc1=O)c1ccc2c(c1)OCO2	none
Cc1cc(C)n(-c2nc3c(c(=O)n(CCN4CCOCC4)c(=O)n3C)n2C)n1	none
CC(O)(CCc1ccccc1)CNC(=O)c1cccc2ccccc12 (centres undefined)	none
COCCN1C(=O)C2C(c3ccc(O)cc3)NN(C)C2C1=O (centres undefined)	none
C=C(C)Cn1c(N=Nc2c(O)[nH]c3ccccc23)nc2c1c(=O)n(C)c(=O)n2C	none
C=CCNC(=O)NCCN1CCN(C(=O)OC)CC1	none
CSc1ccccc1NC(=O)C(=O)NCC1(c2ccccc2)CCOCC1	GIRK2 act active
CC1C(=O)N2CCCc3cc(NC(=O)C(=O)NCC4(O)CCOc5ccccc54)cc1c32 (centres undefined)	none
CCOc1ccccc1N1CCN(S(=O)(=O)c2n[nH]c(C)c2C(=O)OC)CC1	none
COc1ccc(-c2c(C(F)(F)F)oc3cc(OCC(=O)OC(C)(C)C)ccc3c2=O)cc1	none
COc1coc(C(=O)NCc2ccccc2)cc1=O	none
CCn1c(=O)c2c(nc3n(-c4cc(OC)ccc4OC)c(-c4ccccc4)cn23)n(C)c1=O	GIRK2 act active
CCOC(=O)N1CCN(C(=O)Nc2nc(CC(=O)NCc3ccncc3)cs2)CC1	none
Cc1cc2ncn(CC3CCN(C(=O)c4ccc(=O)[nH]c4)CC3)c2cc1C	none
O=C(NCC(c1cccs1)N1CCOCC1)C(=O)Nc1ccccc1F (centres undefined)	GIRK2 act active
O=C(c1ccc([N+](=O)[O-])o1)N1CCN(Cc2nnnn2-c2cccc(F)c2)CC1	none
O=C(N1CC(c2nc(C3CC3)no2)C1)C1(c2ccccc2)CCOCC1	none
O=C(NCC1(c2cccs2)CC1)C(c1ccccc1)c1ccccc1	none
O=C1CCSCC(C(=O)NCc2ccc3c(c2)OCO3)N1 (centres undefined)	none
COC(=O)c1ccccc1NC(=O)c1nnn(-c2ccccc2)c1-c1ccccn1	none
COc1ccc(CCS(=O)(=O)N(Cc2cccs2)Cc2cccn2C)cc1	none
C=CCOCC(O)Cn1c(NCCCOC)nc2c1c(=O)[nH]c(=O)n2C (centres undefined)	none
O=C(Nc1cccc(Cl)c1F)c1nnn(-c2ccccc2)c1-c1ccccn1	GIRK2 act active
O=C(Nc1cc(Cl)ccc1O)c1cnn2c1OCCC2	GIRK2 act active
CCCCn1cnc2c(-c3ccccc3)cn(CC(=O)Nc3ccc(F)cc3)c2c1=O	none
CN1CCN(c2ncc(NC(=O)Nc3ccc(Cl)c(C(F)(F)F)c3)cn2)CC1	GIRK2 act active
O=C(Nc1cc2ccccc2oc1=O)c1cnn2c1OCCC2	none

Source: PubChem (C. David Weaver Laboratory, Vanderbilt University)
